From PubChem BioAssay (Tox21) come the findings set out here.

Unmarked numbers belong to inactive results. Records with an inconclusive call do not appear. Active and inactive are the calls of the source. Calls follow the shape of the dose curve; as a rule, active = well fitted curve in the direction sought with a large enough effect in the repeat runs; inconclusive = weak or mixed curves; inactive = no such curve, though single readings can be large; an effect the other way counts as inactive or inconclusive.

The nature of test [1]: qHTS RealTime-Glo MT Cell Viability Assay in HepG2 cells - 40 hour (AID 1224870). Also: nearly all actives have a fitted effect of over 50% in size. In a few lines:
(§1)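 HepG2 cells mixed with RealTime-Glo MT reagents (NanoLuc plus cell-permeant prosubstrate) were seeded at 600 cells/well, incubated 5 h at 37 C/5% CO2, then pinned with compounds in DMSO; nonlytic luminescence tracked viability during 40 h treatment.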
A general note: In qHTS, concentration-response curves come from the screen itself.

The nature of test [2]: A CellTox Green Cytotoxicity Assay to monitor cytotoxicity in HEK293 cells - 40 hour (AID 1224871). Also: nearly all actives have a fitted effect of over 45% in size. In a few lines:
(§2)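 Seeding of HEK293 cells together with cytotoxicity dye preceded a 5 h incubation at 37 C/5% CO2. Test compounds in DMSO were then added and fluorescence monitored across 40 h.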

Test [3] is described as follows: qHTS RealTime-Glo MT Cell Viability Assay in HEK293 cells - 16 hour (AID 1224872). Also: nearly all actives have a fitted effect of over 50% in size. Also: potency is read from the fitted curve at half-maximal effect. In a few lines:
(§3)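 Tox21 10K qHTS, HEK293, 600 cells/well, RealTime-Glo reagent co-dispensed with cells; 5 h preincubation, compound by pintool, 37 C, luminescence at 0–40 h.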

Test [4] is described as follows: qHTS RealTime-Glo MT Cell Viability Assay in HepG2 cells - 8 hour (AID 1224873). Also: nearly all actives have a fitted effect of over 55% in size. In short, it runs like this: as §1
Test [5] in a line: qHTS RealTime-Glo MT Cell Viability Assay in HEK293 cells - 40 hour (AID 1224874). Also: nearly all actives have a fitted effect of over 50% in size. Also: potency is read from the fitted curve at half-maximal effect. The note with it: RealTime-Glo luminescence; max response: stronger effect = lower value. In a few lines:
(§4)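 Tox21 screen in HEK293 using RealTime-Glo MT chemistry, with cells and reagent co-dispensed. Luminescence proportional to viable cell number was captured at intervals during 40 h compound exposure at 37 C.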

A short description of test [6]: A CellTox Green Cytotoxicity Assay to monitor cytotoxicity in HEK293 cells - 24 hour (AID 1224875). Also: series mostly up to about 77 µM; nearly all actives have a fitted effect of over 45% in size. In short, it runs like this:
as §2

Test [7] is described as follows: A CellTox Green Cytotoxicity Assay to monitor cytotoxicity in HepG2 cells - 16 hour (AID 1224876). Also: nearly all actives have a fitted effect of over 45% in size. In a few lines:
(§5)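 Nonlytic assay: viable cells exclude the dye, so fluorescence scales with cell death. HepG2 at 600 cells/well, compounds added after 5 h, signal read across 40 h.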

Test [8] in a line: qHTS RealTime-Glo MT Cell Viability Assay in HepG2 cells - 32 hour (AID 1224877). Also: nearly all actives have a fitted effect of over 55% in size. In a few lines: (§6)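 Cells + NanoLuc/prosubstrate dispensed (600 cells/well) → 5 h at 37 C/5% CO2 → compounds in DMSO transferred → 40 h incubation at 37 C, luminescence read at 0, 8, 16, 24, 32, 40 h.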
Test [9] can be described thus: A CellTox Green Cytotoxicity Assay to monitor cytotoxicity in HepG2 cells - 24 hour (AID 1224878). Also: nearly all actives have a fitted effect of over 45% in size. In a few lines: as §5
Test [10] in a line: A CellTox Green Cytotoxicity Assay to monitor cytotoxicity in HepG2 cells - 40 hour (AID 1224879). Also: nearly all actives have a fitted effect of over 40% in size. In short, it runs like this: as §5
Test [11] can be described thus: qHTS RealTime-Glo MT Cell Viability Assay in HEK293 cells - 0 hour (AID 1224880). Also: nearly all actives have a fitted effect of over 45% in size. Also: potency is read from the fitted curve at half-maximal effect. In a few lines: as §4
The nature of test [12]: A CellTox Green Cytotoxicity Assay to monitor cytotoxicity in HEK293 cells - 32 hour (AID 1224881). Also: nearly all actives have a fitted effect of over 40% in size. In short, it runs like this:
as §2

A short description of test [13]: A CellTox Green Cytotoxicity Assay to monitor cytotoxicity in HepG2 cells - 0 hour (AID 1224882). Also: nearly all actives have a fitted effect of over 35% in size. In short, it runs like this: as §5
The nature of test [14]: A CellTox Green Cytotoxicity Assay to monitor cytotoxicity in HepG2 cells - 32 hour (AID 1224883). Also: nearly all actives have a fitted effect of over 50% in size. In a few lines: as §5
Test [15] can be described thus: A CellTox Green Cytotoxicity Assay to monitor cytotoxicity in HEK293 cells - 8 hour (AID 1224884). Also: nearly all actives have a fitted effect of over 35% in size. In a few lines:
as §2

Test [16] is described as follows: qHTS RealTime-Glo MT Cell Viability Assay in HepG2 cells - 16 hour (AID 1224885). Also: nearly all actives have a fitted effect of over 50% in size. In short, it runs like this:
as §6

Test [17] is described as follows: qHTS RealTime-Glo MT Cell Viability Assay in HEK293 cells - 24 hour (AID 1224886). Also: nearly all actives have a fitted effect of over 50% in size. Also: potency is read from the fitted curve at half-maximal effect. In short, it runs like this:
as §3

A short description of test [18]: qHTS RealTime-Glo MT Cell Viability Assay in HEK293 cells - 8 hour (AID 1224887). Also: nearly all actives have a fitted effect of over 50% in size. Also: potency is read from the fitted curve at half-maximal effect. In a few lines: as §4
Test [19] can be described thus: A CellTox Green Cytotoxicity Assay to monitor cytotoxicity in HEK293 cells - 16 hour (AID 1224888). Also: nearly all actives have a fitted effect of over 35% in size. In a few lines: as §2
A short description of test [20]: qHTS RealTime-Glo MT Cell Viability Assay in HepG2 cells - 0 hour (AID 1224889). Also: nearly all actives have a fitted effect of over 50% in size. Also: potency is read from the fitted curve at half-maximal effect. In a few lines:
as §6
% is scaled to controls: 0 for no effect and ±100 for the full control effect.

In the case of `CC1(C)[C@H](C=C(Cl)Cl)[C@@H]1C(=O)O[C@@H](C#N)c1cccc(Oc2ccccc2)c1`, the Potency entry in test [1], in [2], in test [3], in [4], in test [6] and in test [7] was “inactive” in each case. Moreover, the Potency result in [8], in test [9], in [10], in test [11], in test [12] and in [13] was “inactive” throughout. Moreover, the Potency result in [14], in test [15], in test [16], in [17], in [18] and in test [19] was “inactive” in each case. Also, the Potency entry in test [20] was “inactive”. The max response in test [5] is 0.601%.

Turning to `c1ccc(CN2CCNCC2)cc1`, the Potency entry in test [1], in [2], in test [3], in test [4], in [6] and in test [7] was “inactive” throughout. Also, the Potency result in test [8], in test [9], in test [10], in test [11], in test [12] and in test [13] was “inactive” each time. Besides, the Potency result in test [14], in [15], in [16], in [17], in [18] and in test [19] was “inactive” each time. Besides, in test [20], the Potency entry was “inactive”. For the same compound, in test [5], the max response was 3.29%.

For the compound `O=S1(=O)OC(c2cc(Br)c(O)c(Br)c2)(c2cc(Br)c(O)c(Br)c2)c2ccccc21`, the Potency entry in test [1], in [2], in [3], in [4], in test [6] and in test [7] was “inactive” throughout. The Potency entry in test [8], in [9], in test [10], in [12], in test [13] and in test [14] was “inactive” in each case. For the same compound, the Potency result in test [15], in [16], in [17], in test [18] and in test [19] was “inactive” throughout. Besides, in [5], the max response was 11.5%. Besides, the Potency in test [11] is 10 µM (active); in test [20] it was 6.34 µM (active).

Take `Cc1ccccc1CCl`: the Potency entry in [1], in test [2], in test [3], in test [4], in test [6] and in test [7] was “inactive” in each case. Further, the Potency result in test [8], in test [9], in test [10], in test [11], in [12] and in [13] was “inactive” each time. For the same compound, the Potency result in [14], in [15], in test [16], in [17], in test [18] and in [19] was “inactive” in each case. The Potency result in test [20] is “inactive”. Besides, the max response in [5] is -6.69%.

As to `C[N+](C)(C)CCCl`, the Potency entry in test [1], in test [2], in test [3], in test [4], in test [6] and in [7] was “inactive” in each case. Moreover, the Potency entry in [8], in test [9], in [10], in [11], in [12] and in [13] was “inactive” each time. Further, the Potency result in test [14], in [15], in test [16], in test [17], in [18] and in test [19] was “inactive” each time. The Potency entry in test [20] is “inactive”. For the same compound, the max response in [5] was 21.2%.

In the case of `O=C(C(Cl)(Cl)Cl)C(Cl)(Cl)Cl`, the Potency entry in [1], in test [2], in test [3], in test [4], in [6] and in test [7] was “inactive” in each case. The Potency entry in test [8], in test [9], in test [10], in test [11], in [12] and in test [13] was “inactive” in each case. Also, the Potency entry in test [14], in test [15], in test [16], in test [17], in test [18] and in test [19] was “inactive” throughout. Moreover, in test [5], the max response was -7.45%.

As for `C[C@]12CC[C@H]3[C@@H](CCC4=CC(=O)CC[C@@H]43)[C@@H]1CC[C@@H]2OC(=O)CCC1CCCCC1`, the Potency entry in test [1], in [2], in test [3], in [4], in test [6] and in test [7] was “inactive” in each case. Besides, the Potency result in test [8], in [9], in [10], in test [11], in test [12] and in [13] was “inactive” throughout. Further, the Potency result in test [14], in test [15], in [16], in [17], in test [18] and in test [19] was “inactive” each time. Also, in test [20], the Potency entry was “inactive”. Moreover, in test [5], the max response is -18.6%.

Turning to `CCCCCCCCCC(=O)O[C@H]1CC[C@H]2[C@@H]3CCC4=CC(=O)CC[C@@H]4[C@H]3CC[C@]12C`, the Potency result in [1], in test [2], in [3], in [4], in [6] and in [7] was “inactive” throughout. The Potency entry in [8], in test [9], in test [10], in [11], in test [12] and in test [13] was “inactive” in each case. Besides, the Potency result in test [14], in [15], in test [16], in test [17], in test [18] and in [19] was “inactive” each time. Besides, the Potency result in [20] is “inactive”. Moreover, in test [5], the max response was 3.16%.

Consider `CCCCc1c(C)nc(NCC)nc1OS(=O)(=O)N(C)C`, for which the Potency result in [1], in test [2], in test [4], in test [6], in [7] and in test [8] was “inactive” in each case. The Potency result in test [9], in test [10], in test [11], in test [12], in test [13] and in test [14] was “inactive” throughout. For the same compound, the Potency entry in [15], in [16], in test [19] and in [20] was “inactive” throughout. Also, the Potency in test [3] is 12.3 µM (active); in test [5], 13.8 µM (active); in test [17], 12.3 µM (active); in [18], 9.77 µM (active).

As for `CCCCCC[N+](=O)[O-]`, the Potency result in [1], in [2], in test [3], in test [4], in test [6] and in test [7] was “inactive” each time. Further, the Potency entry in test [8], in test [9], in [10], in test [11], in [12] and in test [13] was “inactive” in each case. In addition, the Potency entry in [14], in test [15], in test [16], in test [17], in test [18] and in [19] was “inactive” throughout. In [20], the Potency result was “inactive”. Further, in [5], the max response was 4.3%.

As for `c1ccc(C2CC2)c(OCC2=NCCN2)c1`, the Potency result in test [1], in [2], in [3], in test [4], in [6] and in test [7] was “inactive” in each case. Moreover, the Potency entry in test [8], in [9], in test [10], in test [11], in test [12] and in test [13] was “inactive” each time. The Potency entry in test [14], in test [16], in test [17], in test [18], in test [19] and in [20] was “inactive” throughout. Also, in [5], the max response is 3.13%.

Consider `COc1cc(CC(C)N)cc2c1OCO2` (centres undefined), for which the Potency entry in test [1], in test [2], in test [3], in test [4], in test [6] and in test [7] was “inactive” throughout. In addition, the Potency entry in test [8], in test [9], in test [10], in test [11], in test [12] and in [13] was “inactive” each time. Also, the Potency entry in test [14], in test [15], in test [17], in test [18], in test [19] and in test [20] was “inactive” throughout. Further, the max response in test [5] is -17.7%.

For `Nc1ccc(N=Nc2ccc(-c3ccc(N=Nc4c(S(=O)(=O)O)cc5cc(S(=O)(=O)O)c(N=Nc6ccccc6)c(O)c5c4N)cc3)cc2)c(N)c1`, the Potency entry in test [1], in [2], in test [3], in test [4], in test [6] and in test [7] was “inactive” in each case. The Potency result in test [8], in test [9], in test [10], in test [11], in test [12] and in test [13] was “inactive” throughout. Also, the Potency entry in test [14], in test [15], in test [17], in test [18] and in test [19] was “inactive” each time. For the same compound, the max response in test [5] is 23.2%.

For the compound `NC(=O)C(Cl)(Cl)Cl`, the Potency entry in [1], in test [2], in test [3], in test [4], in test [6] and in test [7] was “inactive” throughout. Also, the Potency result in [8], in test [9], in test [10], in [11], in test [12] and in test [13] was “inactive” each time. In addition, the Potency result in test [14], in test [16], in [17], in [18], in test [19] and in [20] was “inactive” in each case. Besides, in test [5], the max response was 16.8%.
